{"source": "the supplement of paper PMC8728848", "binders": {"B1": {"name": "Pwp2 (Candida glabrata) (protein)", "chain": "MGSSHHHHHHSSGLVPRGSHMASKNPVELNNVCTFPNDYGRIPGFTVLVGRLGLLISASDYKELLRYPGAFLIATQDTMTTSPNFELTGFPFFTGLYGLTVFPLDLLVELRGYFVPPNSGQYTFTLSDSDDAAIIFLGNPSAFPCGDLQNWPKPSEEDITVTDHLFPSRTLYLIEGVAYPMRIAYYNGIGAGRLNAAFIDPSGTRHTNWEGYIWQYDPCSTCTYS"}}, "experiment_in_all_cases": "glycan array binding signal (z-score within array); higher = stronger binding", "conditions_in_all_cases": "glycan notation: IUPAC condensed, linker removed", "key": {"[1]": {"molecular_target": "Man(a1-2)Man(a1-3)[Man(a1-2)Man(a1-6)]Man", "summary_of_the_method": "(§1)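 The binding signal is a Z-score computed within each array and averaged over linkers. Arrays of the same protein sequence at different concentrations or buffers were also averaged together. Data originate from 3228 arrays in the Consortium for Functional Glycomics database, kept only where the protein sequence was available.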"}, "[2]": {"molecular_target": "Man(a1-2)Man(a1-3)[Man(a1-2)Man(a1-6)]Man(a1-6)[Man(a1-2)Man(a1-2)Man(a1-3)]Man", "summary_of_the_method": "as §1"}, "[3]": {"molecular_target": "Man(a1-2)Man(a1-6)[Man(a1-3)]Man(a1-6)[Man(a1-2)Man(a1-2)Man(a1-3)]Man(b1-4)GlcNAc(b1-4)GlcNAc", "summary_of_the_method": "as §1"}, "[4]": {"molecular_target": "Man(a1-3)[Man(a1-6)]Man(a1-6)[Man(a1-3)]Man", "summary_of_the_method": "as §1"}, "[5]": {"molecular_target": "Neu5Ac(a2-3)Gal(b1-3)GalNAc(b1-3)Gal(a1-4)Gal(b1-4)Glc", "summary_of_the_method": "as §1"}, "[6]": {"molecular_target": "Neu5Ac(a2-3)Gal(b1-3)GlcNAc(b1-3)Gal(b1-3)GlcNAc", "summary_of_the_method": "as §1"}, "[7]": {"molecular_target": "Neu5Ac(a2-3)Gal(b1-3)GlcNAc6S", "summary_of_the_method": "as §1"}, "[8]": {"molecular_target": "Neu5Ac(a2-3)Gal(b1-3)[Fuc(a1-4)]GlcNAc", "summary_of_the_method": "as §1"}, "[9]": {"molecular_target": "Neu5Ac(a2-3)Gal(b1-3)[Fuc(a1-4)]GlcNAc(b1-3)Gal(b1-3)[Fuc(a1-4)]GlcNAc", "summary_of_the_method": "as §1"}, "[10]": {"molecular_target": "Neu5Ac(a2-3)Gal(b1-4)GlcNAc(b1-2)Man(a1-3)[Neu5Ac(a2-3)Gal(b1-4)GlcNAc(b1-2)Man(a1-6)]Man(b1-4)GlcNAc(b1-4)[Fuc(a1-6)]GlcNAc", "summary_of_the_method": "as §1"}, "[11]": {"molecular_target": "Neu5Ac(a2-3)Gal(b1-4)GlcNAc(b1-2)[Neu5Ac(a2-3)Gal(b1-4)GlcNAc(b1-6)]Man(a1-6)[Neu5Ac(a2-3)Gal(b1-4)GlcNAc(b1-2)Man(a1-3)][GlcNAc(b1-4)]Man(b1-4)GlcNAc(b1-4)GlcNAc", "summary_of_the_method": "as §1"}, "[12]": {"molecular_target": "Neu5Ac(a2-3)Gal(b1-4)GlcNAc(b1-3)Gal(b1-4)GlcNAc(b1-6)[Gal(b1-3)]GalNAc", "summary_of_the_method": "as §1"}, "[13]": {"molecular_target": "Neu5Ac(a2-3)Gal(b1-4)GlcNAc(b1-6)GalNAc", "summary_of_the_method": "as §1"}, "[14]": {"molecular_target": "Neu5Ac(a2-3)Gal(b1-4)[Fuc(a1-3)]GlcNAc6S", "summary_of_the_method": "as §1"}, "[15]": {"molecular_target": "Neu5Ac(a2-3)[GalNAc(b1-4)]Gal(b1-4)Glc", "summary_of_the_method": "as §1"}, "[16]": {"molecular_target": "Neu5Ac(a2-3)[GalNAc(b1-4)]Gal(b1-4)GlcNAc(b1-3)GalNAc", "summary_of_the_method": "as §1"}, "[17]": {"molecular_target": "Neu5Ac(a2-6)Gal(b1-4)GlcNAc(b1-2)Man(a1-3)[Neu5Ac(a2-6)Gal(b1-4)GlcNAc(b1-2)Man(a1-6)]Man(b1-4)GlcNAc(b1-4)[Fuc(a1-6)]GlcNAc", "summary_of_the_method": "as §1"}, "[18]": {"molecular_target": "Neu5Ac(a2-6)Gal(b1-4)GlcNAc(b1-3)Gal(b1-4)GlcNAc(b1-3)[Neu5Ac(a2-6)Gal(b1-4)GlcNAc(b1-3)Gal(b1-4)GlcNAc(b1-6)]GalNAc", "summary_of_the_method": "as §1"}, "[19]": {"molecular_target": "Neu5Ac(a2-6)Gal(b1-4)GlcNAc(b1-3)Gal(b1-4)[Fuc(a1-3)]GlcNAc(b1-3)Gal(b1-4)[Fuc(a1-3)]GlcNAc", "summary_of_the_method": "as §1"}, "[20]": {"molecular_target": "Neu5Ac(a2-6)Gal(b1-4)GlcNAc(b1-6)[Gal(b1-3)]GalNAc", "summary_of_the_method": "as §1"}, "[21]": {"molecular_target": "Neu5Ac(a2-6)Gal(b1-4)GlcNAc6S", "summary_of_the_method": "as §1"}, "[22]": {"molecular_target": "Neu5Ac(a2-6)GalNAc(b1-4)GlcNAc6S", "summary_of_the_method": "as §1"}, "[23]": {"molecular_target": "Neu5Ac(a2-8)Neu5Ac", "summary_of_the_method": "as §1"}, "[24]": {"molecular_target": "Neu5Ac(a2-8)Neu5Ac(a2-8)Neu5Ac", "summary_of_the_method": "as §1"}, "[25]": {"molecular_target": "Neu5Ac(a2-8)Neu5Ac(a2-8)Neu5Ac(a2-3)[GalNAc(b1-4)]Gal(b1-4)Glc", "summary_of_the_method": "as §1"}, "[26]": {"molecular_target": "Neu5Gc(a2-3)Gal(b1-3)[Fuc(a1-4)]GlcNAc", "summary_of_the_method": "as §1"}, "[27]": {"molecular_target": "Neu5Gc(a2-3)Gal(b1-4)GlcNAc", "summary_of_the_method": "as §1"}, "[28]": {"molecular_target": "Neu5Gc(a2-8)Neu5Ac(a2-3)Gal(b1-4)GlcNAc", "summary_of_the_method": "as §1"}}, "note": "The entries come from a sample that favours the strongest signals as a whole.", "data": [{"binder": "B1", "values": [{"measurement": "glycan array binding signal (z-score)", "setting": "[1]", "value": -0.477}, {"measurement": "glycan array binding signal (z-score)", "setting": "[2]", "value": -0.722}, {"measurement": "glycan array binding signal (z-score)", "setting": "[3]", "value": -0.467}, {"measurement": "glycan array binding signal (z-score)", "setting": "[4]", "value": 5.45}, {"measurement": "glycan array binding signal (z-score)", "setting": "[5]", "value": -0.307}, {"measurement": "glycan array binding signal (z-score)", "setting": "[6]", "value": -0.269}, {"measurement": "glycan array binding signal (z-score)", "setting": "[7]", "value": -0.456}, {"measurement": "glycan array binding signal (z-score)", "setting": "[8]", "value": 0.549}, {"measurement": "glycan array binding signal (z-score)", "setting": "[9]", "value": 4}, {"measurement": "glycan array binding signal (z-score)", "setting": "[10]", "value": 0.96}, {"measurement": "glycan array binding signal (z-score)", "setting": "[11]", "value": 4.22}, {"measurement": "glycan array binding signal (z-score)", "setting": "[12]", "value": 1.44}, {"measurement": "glycan array binding signal (z-score)", "setting": "[13]", "value": 4.01}, {"measurement": "glycan array binding signal (z-score)", "setting": "[14]", "value": 0.309}, {"measurement": "glycan array binding signal (z-score)", "setting": "[15]", "value": 0.443}, {"measurement": "glycan array binding signal (z-score)", "setting": "[16]", "value": 0.085}, {"measurement": "glycan array binding signal (z-score)", "setting": "[17]", "value": 1.79}, {"measurement": "glycan array binding signal (z-score)", "setting": "[18]", "value": -0.059}, {"measurement": "glycan array binding signal (z-score)", "setting": "[19]", "value": -0.077}, {"measurement": "glycan array binding signal (z-score)", "setting": "[20]", "value": 3.56}, {"measurement": "glycan array binding signal (z-score)", "setting": "[21]", "value": -0.426}, {"measurement": "glycan array binding signal (z-score)", "setting": "[22]", "value": 4.86}, {"measurement": "glycan array binding signal (z-score)", "setting": "[23]", "value": -0.04}, {"measurement": "glycan array binding signal (z-score)", "setting": "[24]", "value": -0.203}, {"measurement": "glycan array binding signal (z-score)", "setting": "[25]", "value": 0.537}, {"measurement": "glycan array binding signal (z-score)", "setting": "[26]", "value": -0.072}, {"measurement": "glycan array binding signal (z-score)", "setting": "[27]", "value": 0.982}, {"measurement": "glycan array binding signal (z-score)", "setting": "[28]", "value": -0.437}]}]}
